Our source for the growth values is PubChem BioAssay (NCI).

Several values for one entry are separate records, joined by “and”; a condition that tells them apart may be missing. Identical values can stand only once. The panel holds about 83,000 compounds, 20% with a hit somewhere; the sample as a whole holds those more often.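 Each cell line was grown in a 96-well plate and treated with one concentration of compound for 48 hours. Values below 10 were considered active.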 Activity calls are given as the source filed them.

This experiment concerns HL-60(TB) leukemia. Briefly: NCI-60 one-dose screen, 48 h (100 = growth as untreated, 0 = no growth, -100 = all killed). The following applies: 10 µM unless noted.
For `CC(C)(C)N1CCC1CN` (stereo not given), the growth was 125% (inactive).
Under `COc1ccccc1NC(=O)N/C(N)=N/c1nc2ccccc2s1` stands -27.1% (active); under `C/C(=N\NC(=O)c1sc(=S)n(C)c1N)c1cc2ccccc2o1`, 26.6% (inactive); under `CC(=O)c1c(O)cc2c3c1OC(C)(C)C1CCC(C)(CC31)O2` (stereo not given), 89.2% (inactive).
On to `CN1CCN(C(=O)[C@]2(C)CC[C@]3(C)CC[C@]4(C)C(=CC(=O)[C@@H]5[C@@]6(C)CCC(=O)NC(C)(C)[C@@H]6CC[C@]54C)[C@@H]3C2)CC1`, for which the growth was 95.7% (inactive).
With `O=C1NN(C(=O)c2ccc(Cl)cc2)C(c2ccccc2)=N/C1=C\c1ccc(F)cc1`, the growth is -3.45% (active).
On to `COC(=O)[C@@H](CCCCNC(=O)[C@]12CCC(C)(C)C[C@@H]1C1=CC[C@@H]3[C@@]4(C)C/C(=C/c5ccco5)C(=O)C(C)(C)[C@@H]4CC[C@@]3(C)[C@]1(C)CC2)NC(=O)[C@]12CCC(C)(C)C[C@@H]1C1=CC[C@@H]3[C@@]4(C)C/C(=C/c5ccco5)C(=O)C(C)(C)[C@@H]4CC[C@@]3(C)[C@]1(C)CC2`, for which the growth was 114% (inactive).
Under `N#CCCN(CCO)c1ccccc1` stands 89.9% (inactive); under `N#Cc1c(-c2ccccc2)cc(-c2ccccc2)n(CCC(=O)O)c1=O`, 13.8% (inactive).
For the compound `O=[N+]([O-])c1ccc(C2N(Cc3ccc(Cl)cc3)CCN2Cc2ccc(Cl)cc2)cc1`, the growth is 86.9% (inactive).
Under `Nc1ncnc2c1C(c1ccccc1)c1ccc3ccccc3c1O2` (stereo not given) stands 82.4% (inactive); under `COC1=CC(=O)c2nc(Cl)ccc2C1=O`, -30.1% (active).
The result for `C=C1C(=O)O[C@H]2[C@H]1CC/C(Cn1cc(CNC(=O)c3cc4ccccc4[nH]3)nn1)=C\CC[C@@]1(C)O[C@@H]21` reads -20.8% (active); that for `C=CC(=O)NC(=O)Nc1ccccc1Cl`, 33.4% (inactive).
Under `Cc1ccc(NS(=O)(=O)c2ccc(C)cc2)cc1` stands 87.5% (inactive) and 114% (inactive).
As for `Oc1ccc2ccccc2c1N=Nc1nccs1`, the growth is -44.3% (active).
For `COc1ccc(Nc2ccnc(N3CCN(c4ccnc5cc(Cl)ccc45)CC3)n2)cc1`, the growth was -16.8% (active).
The result for `Cc1cc(C(=O)c2ccc(Cl)cc2)ccc1O` reads 147% (inactive); that for `NC(=O)c1cc(Cl)ccc1NC(=O)c1ccccc1-c1ccccc1`, 1.29% (active); that for `CCCCCCCNc1nc(C=O)ncc1-c1ccc(C(F)(F)F)cc1`, 64.4% (inactive).
The result for `O=C(Cn1cc(CN2CCCCCC2)nn1)Nc1ccc2c(ccn2Cc2ccccc2)c1` reads 92.2% (inactive); that for `N#Cc1cccc(/C=C(/C(=O)c2ccccc2)c2ccccc2)c1`, 43.7% (inactive); that for `COc1ccc(Cn2c(Br)c3c(c2Br)-c2nc(NC(=O)c4ccc(OC)cc4)sc2CC3)cc1`, 75.9% (inactive).
Under `Cc1ccc2c(c1)Sc1c(ccc3ccccc13)N2` stands 44.9% (inactive).
For the compound `CNC(=O)c1ccccc1Nc1nc(Nc2ccc3c(c2OC)CCC[C@H](N2CCN(CCO)CC2)C3)ncc1Cl`, the growth was -45.7% (active).
As for `CCCCCCCCCCCCCCCCCCNC(=O)[C@H]1CSC(c2cccs2)N1` (stereo not given in full), the growth was -67.5% (active).
Turning to `Cc1ccc(-c2cc(O)c(-c3ccc(C)cc3C)cc2O)c(C)c1`, the growth was 21.2% (inactive).
Turning to `CN(c1ccccc1)c1ccc2c(c1)OCCC21CC1Nc1cnccc1C(=O)O` (stereo not given), the growth is 65.3% (inactive).
On to `O=C1c2ccccc2-c2c1nc1ccccc1[n+]2[O-]`, for which the growth is 101% (inactive).
For the compound `O=[N+]([O-])c1ccc(S(=O)Cc2ccccc2)c([N+](=O)[O-])c1` (stereo not given), the growth is 56.4% (inactive) and -7.5% (active).
The result for `COCCc1ccc(OCC(O)CNC(C)C)cc1` (stereo not given) reads 94.2% (inactive).
Under `Nc1c(C(=O)Nc2cccc(Cl)c2)sc2nc3c(cc12)C(=O)CCC3` stands 33.1% (inactive); under `COc1cc(NCCCCCCCNC(C)C)c2nccc(C)c2c1`, 75.1% (inactive) and 102% (inactive).
Take `CCN(CC)c1ccc(N=O)cc1`: the growth is 33.1% (inactive).
In the case of `CCC(C)C1CCC(O)CC1` (stereo not given), the growth is 99.3% (inactive).
Under `Cc1cc(=O)oc2c1ccc1oc(C#N)c(C)c12` stands 107% (inactive).
The result for `O=C(Nc1ccc(Cl)cc1)c1cc2ccccc2cc1OP(=O)(O)O` reads 37.3% (inactive); that for `COC(=O)[C@H](CC(C)C)NC(=O)NC(=O)NC(=O)CI`, 50.7% (inactive); that for `COc1cc(-c2cc(=O)oc3cc(O)ccc23)cc(OC)c1OC`, 86.3% (inactive).
As for `CCOc1ccc(/C=N/Nc2cc(C)nc3ccc(Cl)cc23)cc1`, the growth is -51.7% (active).
